# Data reported in PubChem BioAssay AID1578 (Sanford-Burnham Center for Chemical Genomics, 2009).
# “And” between values parts separate entries of the source, which are not always exact repeats. Identical values can stand only once. Hit rate of the full screen: of about 290,000 compounds, about 3,000 (1%) were called active. This is one part of a sample in which actives are shown more often than they occur. A number with no mark means an inactive call. No stated cut-off is given here; in the data, active means inhibition mostly above about 36% (no sharp cut-off); inactive means mostly below about 34%.
# Test: inhibition of NOD1-driven NF-kB reporter – cell-based, luminescence, uHTS, primary screen (AID 1578);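 further: HEK-293T reporter cells stimulated with the NOD1 agonist gamma-tri-DAP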
# Settings: NOD1-driven NF-kB luciferase reporter cells, at 4 µM, stronger effect = higher value
row,SMILES,inhibition
1,CCOC(=O)c1ccc(NC(=S)NCCc2ccccc2)cc1,0.7%
2,O=C(Nc1ccccc1F)C1CCN(C(=O)NCc2ccccc2)CC1,-18%
3,CCc1ccc(-n2c(SCC(=O)N3CCC(C(=O)O)CC3)nnc2-c2ccncc2)cc1,-31.9%
4,O=C(c1ccc(-c2ccccc2)cc1)N1CCN(c2nc3ccccc3o2)CC1,35.5% (active)
5,Cc1cc(Br)ccc1OCCCCNCCO,-40.2%
6,Cn1cnc2cc(NC(=O)COc3ccccc3)ccc21,-63.1%
7,CCOC(=O)c1c(C)[nH]c2c1-c1ccccc1C(=O)C2=O,106% (active)
8,CC1Sc2ccc(Cl)cc2-c2nc(N)ncc21 (stereo not given),50.5% (active)
9,CCCNC(=S)N1CCC(C(=O)c2ccc(F)cc2)CC1,-20.1%
10,Cc1[nH][nH]c(=O)c1C(c1c(C)[nH][nH]c1=O)c1cn(Cc2cccc3ccccc23)c2ccccc12,10.6%
11,COc1cc(/C=N/NC(=O)C(=O)NCc2cccnc2)cc(OC)c1OC,-15.5%
12,O=[N+]([O-])c1ccc(Sc2n[nH]c(-c3ccncc3)n2)nc1,-10.2%
13,O=C(NCC1CCCO1)c1cc2c([nH]c3ccccc32)c(-c2cccc(Br)c2)n1 (stereo not given),33.6%
14,OCCCC1CCCN(Cc2cn[nH]c2-c2ccc(F)cc2F)C1 (stereo not given),75% (active)
15,Cc1cc(OCC(=O)Nc2ccncc2)ccc1Br,49.9%
16,CCOC(=O)N/N=C/c1c(C)nn(-c2ccccc2Cl)c1Cl,-46.5%
17,CCc1ccc(/C=C(\Cl)c2nc3cc(Cl)ccc3c(=O)[nH]2)cc1,-10.4%
18,Cc1ccc(S(=O)(=O)NC(CC(=O)O)c2cccs2)cc1 (stereo not given),-21.8%
19,Cc1ccsc1/C=C/c1n[nH]c(=O)c(C#N)c1C,9.3%
20,CCCN1C(=O)/C(=C/c2c(N3CCNC(=O)C3CC(=O)OCC)nc3c(C)cccn3c2=O)SC1=S (stereo not given),-1%

row,SMILES,inhibition
1,CCOC(=O)CNC(c1ccccc1)c1cc(Br)ccc1NC(C)=O (stereo not given),-27.2%
2,CCCCNC(=S)Nc1ccc(Cl)cc1,0.1%
3,CN(C)CCCC(=O)c1ccc2c(c1)OCO2,-10.8%
4,COc1ccc(NC(=O)CCC(=O)N/N=C/c2cn(C)nc2C)cc1,10.7%
5,Cc1ccc(-c2csc(N(C)C(=O)c3c(C)nn(-c4ccccc4)c3Cl)n2)cc1,33.6%
6,Cc1ccc(C(=O)n2c3ccccc3c3ccccc32)cc1,7.1%
7,Cc1cc(C)c2sc(N(CCN(C)C)C(=O)c3ccc4ccccc4c3)nc2c1,-10.4%
8,COc1ccc2c(CC(=O)NCCN3C(=O)S/C(=C\c4cccnc4)C3=O)coc2c1,68% (active)
9,Cc1ccc(CN2C3CCCC2CC(NC(=O)c2ccc(F)cc2)C3)cc1 (stereo not given),-0.1%
10,Cc1nc2c(=O)n(C)c(=O)n(C)c2nc1Cl,94.4% (active)
11,Cc1ccc(C(c2nnnn2CS(=O)(=O)c2ccc(C)cc2)N2CCN(c3ncccn3)CC2)cc1 (stereo not given),-41.2%
12,Cc1cccc(C)c1OCc1nnc(SCC(=O)Nc2ccc(N3CCOCC3)cc2)o1,17.6%
13,Cc1ccc(OCCCC(=O)NCc2ccco2)c(C)c1,-28.1%
14,Nc1nc(-c2ccccc2)cc(N2CCCCC2)n1,6.2%
15,CC1(C)CC(=O)C(C2=NC(C)(C)Cc3ccccc32)=C(O)C1,-9.1%
16,CCOc1ccc(C(=O)NCc2ccncc2)cc1,-14.8%
17,C=CCn1c(Sc2nnc(C)s2)nc2c1c(=O)[nH]c(=O)n2C,-4.6%
18,Cc1ccc(CSC2=NCCN2S(=O)(=O)c2ccccc2)cc1,-6%
19,Cc1cc(=O)oc2cc(OCC(=O)NC(Cc3c[nH]c4ccc(O)cc34)C(=O)O)c(Cl)cc12 (stereo not given),-16.2%
20,COc1ccccc1OCCCOc1ccc(/C=C2\SC(=O)NC2=O)cc1OC,54.4%

row,SMILES,inhibition
1,CCCCNc1c([N+](=O)[O-])c(=O)n(C)c2ccccc12,-21.6%
2,CCCCS(=O)(=O)N1CCN(S(=O)(=O)c2ccc(Cl)s2)CC1,-11%
3,O=C1NC(=O)/C(=C\c2ccc(OCc3cccc(C(=O)O)c3)c(Cl)c2)N1,-17.1%
4,CCCSc1nc(SCC(=O)NCc2ccccc2)c2c3c(sc2n1)COC(C)(C)C3,-25.4%
5,Cc1ccsc1/C=N/Nc1ccc(C(=O)O)cc1,-2.3%
6,CCNc1nc(NC(C)C)nc(Oc2ccc(/C=N/O)cc2)n1,-10.5%
7,COc1ccccc1C(=O)NCCC(=O)NCCOc1ccccc1,7.7%
8,NC(=O)C1CCN(c2nc(C3CC3)nc3c2nnn3Cc2ccccc2Cl)CC1,10.7%
9,COc1ccc(N2C(=O)CC(Sc3nc4c(cc3C#N)CCC4)C2=O)cc1 (stereo not given),-26.6%
10,O=C(c1ccccc1-c1nc(-c2ccccc2)no1)N1CCCC1,-35%
11,COC(=O)/C(N=Nc1cccc(C(F)(F)F)c1)=C(\C)O,1.3%
12,Fc1ccc(C2=NN(c3ccccc3)C(c3ccco3)C2)cc1 (stereo not given),4%
13,O=C(CSc1nnc(-c2ccccc2Br)o1)Nc1cccc2ccccc12,-22.5%
14,COC(=O)C1=C(C)NC(=O)NC1c1cn(-c2ccccc2)nc1-c1cccs1 (stereo not given),-21.3%
15,COc1cccc(Nc2nc(N)nc(CCl)n2)c1,-7.5%
16,Cn1c(=O)c2c(nc(Oc3ccccc3)n2C)n(C)c1=O,9.4% and -13.9%
17,CCCN(CCC)c1ncnc2c1cnn2-c1ccc(OC)cc1,-46.4%
18,CCOc1c(Br)ccc2c1sc1nc[nH]c(=O)c12,66.7% (active)
19,CCn1c2ccccc2c2nnc(SCCCn3c(=O)[nH]c4ccccc43)nc21,-22.4%
20,CC(C)c1cccc(C(C)C)c1NC(=O)c1ccccc1,-17.6%
